# Assay: small molecules boosting NK-mediated OVCAR3 lysis – imaging, primary NK cells, calcein-AM imaging, primary screen (AID 1508625);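 further: compound given to NK cells 16 h before adding targets at 1.5 to 1 ratio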;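 on z-score: more negative robust z means stronger NK killing of tumor cells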
# Conditions: OVCAR3 lysis by primary NK cells, at 5 µM; z-score: measured here: robust Z-score, single-point normalisation
Structure (SMILES),"corrected activity, negative = more killing",z-score
Cc1ccc(Nc2nc(C)cc(C)c2C(N)=O)cc1,-3.73%,-1.66
CCCCCCCNC(=O)c1ccc2c(c1)ncn2-c1cccc(F)c1,-3.62%,-0.976
CC1(C)CC(c2csc(N)n2)CCO1 (centres undefined),-2.99%,-1.14
O=C1OC(c2ccccc2Cl)=NC1=Cc1cccs1,-0.515%,-0.219
Cc1c(Cl)cccc1NC(=O)c1sc2ncn(CC(=O)N3CCOCC3)c(=O)c2c1C,0.676%,0.246
Cc1n[nH]c(C)c1CCC(=O)NN=Cc1ccccc1O,-1.49%,-0.652
Cc1sc2nc(SCC(=O)Nc3ccc(N(C)C)cc3)[nH]c(=O)c2c1C,-4.5%,-2.5
CSCCOC(=O)C1=C(C)NC(=O)NC1c1cccc([N+](=O)[O-])c1 (centres undefined),0.214%,0.0664
Cc1ccc2c(N)c(C#N)sc2n1,-0.436%,-0.166
CCCNC(=O)C(=O)Nc1ccc(C(C)C)cc1,-1.6%,-0.603
O=C(O)C1C2C=CC(O2)C1C(=O)N1CCC(Cc2ccccc2)CC1 (centres undefined),-3.25%,-1.34
Cc1cccc(OCCn2c(=N)n(CC(N)=O)c3ccccc32)c1,-6.66%,-1.99
CC1CCC2C(=O)N(c3ccc(NCCc4ccccn4)c([N+](=O)[O-])c3)C(=O)C2C1 (centres undefined),-4.66%,-1.69
Cn1c(SCC(=O)Nc2cc(C(F)(F)F)ccc2Cl)nc2c([nH]c3ccccc32)c1=O,-6.37%,-1.58
Cc1cc(C)cc(NC(=O)c2ccccc2OCC(=O)N2CCc3ccccc32)c1,-2.33%,-1.3
COC(=O)c1ccc(COC(=O)c2cc(=O)[nH]c3ccccc23)cc1,-1.5%,-0.835
O=C(CCCn1c(=S)[nH]c2cc3c(cc2c1=O)OCO3)NC1CC1,-7.46%,-1.98
CCCCC(=O)NC(=S)Nc1ccc(Cl)c(C(=O)O)c1,-4.41%,-1.64
CCOC(=O)c1ccc(N=c2oc3ccccc3cc2C(=O)Nc2ccccc2)cc1,2.85%,1.01
CC(C(=O)N1CCN(c2ccccc2)CC1)c1ccc([N+](=O)[O-])cc1 (centres undefined),-3.44%,-1.91
CCOc1ccccc1C(=O)N1CCN(c2ccccc2OCC)CC1,-2.5%,-1.03

Structure (SMILES),"corrected activity, negative = more killing",z-score
COc1ccc(C=c2sc3nc4cc(C)c(C)cc4n3c2=O)cc1Br,-0.475%,-0.246
O=C(NCc1ccccn1)c1sc2cc([N+](=O)[O-])ccc2c1Cl,-2.44%,-0.775
Brc1ccc(-c2noc(CSc3ccccc3)n2)cc1,-0.336%,-0.187
CCOC(=O)C1CCN(c2ccc([N+](=O)[O-])cc2S(=O)(=O)N2CCOCC2)CC1,-3.03%,-0.939
COc1cc(OC)c(C=Nc2ccc(OC(F)(F)F)cc2)cc1Br,-1.81%,-0.768
CCOc1cccc(C=NN2CCN(Cc3ccccc3)CC2)c1O,-2.77%,-1.21
O=C(Nc1ccccc1[N+](=O)[O-])C12CC3CC(CC(C3)C1)C2,-1.55%,-0.55
O=C(Oc1cccc(NC(=O)c2ccccc2Cl)c1)c1ccc(Cl)c(S(=O)(=O)N2CCCCC2)c1,-3.19%,-1.2
Cc1cc(OCCCN2CCCCCC2)ccc1[N+](=O)[O-],0.702%,0.391
CCN(CC)S(=O)(=O)c1ccc(C(=O)Nc2nc(-c3ccccc3)c(C(C)=O)s2)cc1,-2.77%,-0.984
O=C(Nc1ccc(Oc2ccccc2)cc1)c1nn(-c2ccc(Cl)cc2)c(=O)c2ccccc12,-3.15%,-1.69
CCCCNC(=O)c1c[nH]c2ccc(S(=O)(=O)Nc3cccc(SC)c3)cc2c1=O,-1.92%,-0.471
CCOc1ccc(-c2cc(=O)c3ccccc3o2)cc1,-6.12%,-2.28
COc1cccc(Nc2ncnc3sc(C)c(S(=O)(=O)N4CCC(C)CC4)c23)c1,-2.61%,-0.65
c1ccc(-c2nnc3n2C2(CCCCC2)Cc2ccccc2-3)cc1,0.806%,0.417
Cc1cc(C)c(S(=O)(=O)NCc2ccc(C(=O)NCCc3ccc(Cl)cc3)cc2)c(C)c1,-5.64%,-1.38
CCCCOc1ccccc1C1NC(=O)NC(C)=C1C(=O)OCC(F)(F)F (centres undefined),-3.61%,-1.36
CCOc1ccc2nc(SCC(=O)Nc3ccccc3Oc3ccccc3)sc2c1,-3.99%,-1.24
CCOC(=O)C(Cc1ccccc1)C(=O)N(C1CCCCC1)C1CCCCC1 (centres undefined),-3.39%,-1.82
CCOC(=O)C1=C(C)Nc2sc(C(=O)c3ccc(C)cc3)c(N)c2C1c1ccc(C(=O)OC)cc1 (centres undefined),-4.02%,-1.2
COC(=O)c1ccc(COC(=O)c2ccc([N+](=O)[O-])c(C)c2)cc1,-0.897%,-0.499
